Among all 5,500 compounds or so, about 2,000 (36%) were called active. Another 18% or so got no clear call; they are omitted. Cut-off read from the data, not from the text of the source: active = normalized growth mostly below about 0.91 (no sharp cut-off); inconclusive = no clear call, values can overlap the other calls; inactive = mostly above about 0.92. This is one part of the list.
Assay: chemical genetic growth profiling, strain panel (AID 1159580);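 note: tested at 20 µM; growth read once vehicle control cultures reached saturation at 30 °C; 1 = growth at the plate median or of vehicle wells; lower values mean less growth of the strain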
Settings: growth OD

Measured: normalized growth

CO[C@@]12[C@@H]3NC3CN1C1=C(C(=O)C(N)=C(C)C1=O)[C@@H]2COC(N)=O (some centres not stated)
inactive: S. cerevisiae deletion strains, locus YJR075W, strain HOC1, stronger effect = lower value 0.995 | S. cerevisiae deletion strains, locus YKL009W, strain mrt4, stronger effect = lower value 0.964 | S. cerevisiae deletion strains, locus YKL068W, stronger effect = lower value 0.984 | S. cerevisiae deletion strains, locus YKL085W, strain MDH1 (second series), stronger effect = lower value 0.983 | S. cerevisiae deletion strains, locus YKL085W, strain MDH1, stronger effect = lower value 0.983 | S. cerevisiae deletion strains, locus YKL160W, strain elf1, stronger effect = lower value 0.974 | S. cerevisiae deletion strains, locus YKL190W, strain CNB1, stronger effect = lower value 1 | S. cerevisiae deletion strains, locus YKR001C, strain vps1, stronger effect = lower value 0.982 | S. cerevisiae deletion strains, locus YKR026C, strain gcn3, stronger effect = lower value 0.964 | S. cerevisiae deletion strains, locus YKR091W, strain srl3, stronger effect = lower value 0.959 | S. cerevisiae deletion strains, locus YLL001W, strain dnm1, stronger effect = lower value 0.929 | S. cerevisiae deletion strains, locus YLL026W, stronger effect = lower value 0.977 | S. cerevisiae deletion strains, locus YLL041C, strain sdh2, stronger effect = lower value 0.977 | S. cerevisiae deletion strains, locus YLR027C, strain aat2, stronger effect = lower value 0.953 | S. cerevisiae deletion strains, locus YLR039C, strain RIC1, stronger effect = lower value 1.01 | S. cerevisiae deletion strains, locus YLR058C, strain SHM2, stronger effect = lower value 0.999 | S. cerevisiae deletion strains, locus YLR102C, strain apc9, stronger effect = lower value 0.986 | S. cerevisiae deletion strains, locus YLR113W, strain HOG1, stronger effect = lower value 0.973 | S. cerevisiae deletion strains, locus YLR221C, strain rsa3, stronger effect = lower value 1.01 | S. cerevisiae deletion strains, locus YLR258W, strain gsy2, stronger effect = lower value 0.992 | S. cerevisiae deletion strains, locus YLR262C, strain YPT6 (second series), stronger effect = lower value 0.938 | S. cerevisiae deletion strains, locus YLR262C, strain YPT6, stronger effect = lower value 0.947 | S. cerevisiae deletion strains, locus YLR268W, strain sec22, stronger effect = lower value 1.01 | S. cerevisiae deletion strains, locus YLR320W, strain mms22, stronger effect = lower value 1.01 | S. cerevisiae deletion strains, locus YLR330W, strain CHS5, stronger effect = lower value 0.987 | S. cerevisiae deletion strains, locus YLR342W, strain FKS1 (second series), stronger effect = lower value 1 | S. cerevisiae deletion strains, locus YLR342W, strain FKS1, stronger effect = lower value 0.952 | S. cerevisiae deletion strains, locus YLR357W, strain rsc2, stronger effect = lower value 0.961 | S. cerevisiae deletion strains, locus YLR370C, strain arc18, stronger effect = lower value 0.96 | S. cerevisiae deletion strains, locus YLR371W, strain rom2, stronger effect = lower value 0.961 | S. cerevisiae deletion strains, locus YLR384C, strain iki3, stronger effect = lower value 0.953 | S. cerevisiae deletion strains, locus YLR418C, strain cdc73, stronger effect = lower value 1.05 | S. cerevisiae deletion strains, locus YML016C, strain PPZ1, stronger effect = lower value 1 | S. cerevisiae deletion strains, locus YML032C, strain rad52, stronger effect = lower value 0.96 | S. cerevisiae deletion strains, locus YML120C, strain ndi1, stronger effect = lower value 0.94 | S. cerevisiae deletion strains, locus YML124C, strain tub3, stronger effect = lower value 0.979 | S. cerevisiae deletion strains, locus YMR058W, strain fet3, stronger effect = lower value 0.942 | S. cerevisiae deletion strains, locus YMR078C, strain ctf18, stronger effect = lower value 0.975 | S. cerevisiae deletion strains, locus YMR125W, strain sto1, stronger effect = lower value 0.982 | S. cerevisiae deletion strains, locus YMR129W, stronger effect = lower value 0.975 | S. cerevisiae deletion strains, locus YMR205C, strain PFK2, stronger effect = lower value 0.996 | S. cerevisiae deletion strains, locus YMR223W, strain ubp8, stronger effect = lower value 0.977 | S. cerevisiae deletion strains, locus YMR231W, strain pep5, stronger effect = lower value 0.949 | S. cerevisiae deletion strains, locus YMR263W, strain SAP30, stronger effect = lower value 1.01 | S. cerevisiae deletion strains, locus YMR307W, strain GAS1, stronger effect = lower value 1.02 | S. cerevisiae deletion strains, locus YNL067W, strain RPL9B, stronger effect = lower value 1.02 | S. cerevisiae deletion strains, locus YNL071W, strain lat1, stronger effect = lower value 0.971 | S. cerevisiae deletion strains, locus YNL128W, strain TEP1, stronger effect = lower value 1 | S. cerevisiae deletion strains, locus YNL153C, strain GIM3, stronger effect = lower value 1.03 | S. cerevisiae deletion strains, locus YNL183C, strain NPR1, stronger effect = lower value 0.94 | S. cerevisiae deletion strains, locus YNL209W, strain ssb2, stronger effect = lower value 0.972 | S. cerevisiae deletion strains, locus YNL233W, strain BNI4, stronger effect = lower value 1.05 | S. cerevisiae deletion strains, locus YNL248C, strain rpa49, stronger effect = lower value 0.99 | S. cerevisiae deletion strains, locus YNL250W, strain rad50, stronger effect = lower value 0.975 | S. cerevisiae deletion strains, locus YNL271C, strain bni1, stronger effect = lower value 0.979 | S. cerevisiae deletion strains, locus YNL298W, strain CLA4, stronger effect = lower value 0.978 | S. cerevisiae deletion strains, locus YNL307C, strain MCK1, stronger effect = lower value 0.979 | S. cerevisiae deletion strains, locus YNL322C, strain KRE1 (second series), stronger effect = lower value 0.945 | S. cerevisiae deletion strains, locus YNL322C, strain KRE1, stronger effect = lower value 0.997 | S. cerevisiae deletion strains, locus YNR049C, strain mso1, stronger effect = lower value 0.978 | S. cerevisiae deletion strains, locus YNR052C, strain pop2, stronger effect = lower value 0.96 | S. cerevisiae deletion strains, locus YOL006C, strain TOP1, stronger effect = lower value 1.04 | S. cerevisiae deletion strains, locus YOL012C, strain htz1 0.963 | S. cerevisiae deletion strains, locus YOL147C, strain pex11, stronger effect = lower value 0.984 | S. cerevisiae deletion strains, locus YOR001W, strain rrp6, stronger effect = lower value 0.946 | S. cerevisiae deletion strains, locus YOR061W, strain CKA2, stronger effect = lower value 1.01 | S. cerevisiae deletion strains, locus YOR069W, strain VPS5, stronger effect = lower value 1 | S. cerevisiae deletion strains, locus YOR070C, strain gyp1, stronger effect = lower value 0.993 | S. cerevisiae deletion strains, locus YOR080W, strain dia2, stronger effect = lower value 0.968 | S. cerevisiae deletion strains, locus YOR083W, strain WHI5, stronger effect = lower value 0.94 | S. cerevisiae deletion strains, locus YOR106W, strain vam3, stronger effect = lower value 0.929 | S. cerevisiae deletion strains, locus YOR136W, strain idh2, stronger effect = lower value 0.981 | S. cerevisiae deletion strains, locus YOR144C, strain elg1, stronger effect = lower value 0.985 | S. cerevisiae deletion strains, locus YOR184W, strain ser1, stronger effect = lower value 0.948 | S. cerevisiae deletion strains, locus YOR231W, strain MKK1, stronger effect = lower value 0.982 | S. cerevisiae deletion strains, locus YOR265W, strain rbl2, stronger effect = lower value 0.963 | S. cerevisiae deletion strains, locus YOR270C, strain vph1, stronger effect = lower value 1 | S. cerevisiae deletion strains, locus YOR290C, strain snf2, stronger effect = lower value 0.998 | S. cerevisiae deletion strains, locus YOR316C, strain cot1, stronger effect = lower value 0.994 | S. cerevisiae deletion strains, locus YPL051W, strain arl3, stronger effect = lower value 0.985 | S. cerevisiae deletion strains, locus YPL055C, strain LGE1, stronger effect = lower value 1.02 | S. cerevisiae deletion strains, locus YPL078C, strain atp4, stronger effect = lower value 0.921 | S. cerevisiae deletion strains, locus YPL106C, strain sse1, stronger effect = lower value 0.951 | S. cerevisiae deletion strains, locus YPL240C, strain hsp82, stronger effect = lower value 0.979 | S. cerevisiae deletion strains, locus YPL241C, strain CIN2, stronger effect = lower value 0.998 | S. cerevisiae deletion strains, locus YPL256C, strain CLN2, stronger effect = lower value 0.971 | S. cerevisiae deletion strains, locus YPR119W, strain clb2, stronger effect = lower value 0.995 | S. cerevisiae deletion strains, locus YPR141C, strain kar3, stronger effect = lower value 0.983 | S. cerevisiae deletion strains, locus YPR163C, strain tif3, stronger effect = lower value 0.966 | S. cerevisiae deletion strains, locus YPR167C, strain met16, stronger effect = lower value 0.987 | S. cerevisiae deletion strains, strain wtn01, stronger effect = lower value 1.02 | S. cerevisiae strains, strain wild type, stronger effect = lower value 0.997

Reference: PubChem BioAssay AID1159580 (chemical genetic matrix, 2015)
